Assay results reported in PubChem BioAssay.
For some of these results: Results with a measured potency or affinity are listed apart. Active and inactive are the calls of the source. Unless noted, the rule behind the calls is not given here.

Assays:
[1] = antimalarial activity against Dd2 strain (AID 2302;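 active = growth inhibition above 50% at the single 2 µM test dose, taken to imply half-maximal potency below 2 µM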;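 note: 0% = DMSO untreated growth and 100% = chloroquine plus artemisinin killed control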); conditions: P. falciparum Dd2 in RBCs, LDH growth readout, 72 h; at 2 µM; active compounds read high
[2] = HepG2 cytotoxicity, primary screen, cytotoxicity control for P. falciparum antimalarial project, cell-based, ATP luminescence (AID 2303;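 active = inhibition above 50%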;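 note: 0% = DMSO wells and 100% = digitonin-killed cells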); conditions: HepG2 viability, 24-48 h, at 10 µM, active compounds read high
[3] = molecular target: L-lactate dehydrogenase (Plasmodium falciparum (isolate CDC / Honduras)) (UniProt Q27743); experiment: PfLDH activity inhibition – cell lysate, 3D7 strain, counter-screen for P. falciparum growth inhibition project (AID 2304);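 note: 0% = vehicle and 100% = reference inhibitor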; conditions: P. falciparum 3D7 crude extract, LDH APAD/NBT absorbance; at 2 µM; active compounds read high
L-lactate dehydrogenase (Plasmodium falciparum (isolate CDC / Honduras)), sequence (Q27743 whole entry, looked up): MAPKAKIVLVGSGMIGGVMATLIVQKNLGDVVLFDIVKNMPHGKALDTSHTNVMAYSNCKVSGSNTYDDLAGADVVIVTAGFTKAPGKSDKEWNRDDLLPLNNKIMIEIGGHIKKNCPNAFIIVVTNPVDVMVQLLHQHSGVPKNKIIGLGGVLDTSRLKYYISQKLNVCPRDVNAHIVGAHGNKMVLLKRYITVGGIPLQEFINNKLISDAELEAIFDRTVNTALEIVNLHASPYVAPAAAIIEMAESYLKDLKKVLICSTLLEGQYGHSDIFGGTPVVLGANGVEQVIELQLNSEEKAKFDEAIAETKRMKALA

[4] = inhibition of 3D7 malaria parasite growth – strain 3D7 (AID 2306);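 note: 0% = DMSO wells and 100% = chloroquine plus artemisinin control wells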; conditions: P. falciparum 3D7 erythrocytic growth, LDH absorbance, 72 h; at 2 µM; active compounds read high
[5] = molecular target: Calcium-dependent protein kinase 1 (Plasmodium falciparum (isolate 3D7)) (UniProt P62344); experiment: PfCDPK1 kinase inhibitors, biochemical, TCAMS library (AID 1159585; cut-off not given, nearly all actives have IC50 up to about 0.98 µM;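 note: inhibitors leave more ATP so luminescence rises with inhibition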); conditions: recombinant PfCDPK1, Kinase-Glo ATP depletion luminescence
Calcium-dependent protein kinase 1 (Plasmodium falciparum (isolate 3D7)), sequence (P62344 whole entry, looked up): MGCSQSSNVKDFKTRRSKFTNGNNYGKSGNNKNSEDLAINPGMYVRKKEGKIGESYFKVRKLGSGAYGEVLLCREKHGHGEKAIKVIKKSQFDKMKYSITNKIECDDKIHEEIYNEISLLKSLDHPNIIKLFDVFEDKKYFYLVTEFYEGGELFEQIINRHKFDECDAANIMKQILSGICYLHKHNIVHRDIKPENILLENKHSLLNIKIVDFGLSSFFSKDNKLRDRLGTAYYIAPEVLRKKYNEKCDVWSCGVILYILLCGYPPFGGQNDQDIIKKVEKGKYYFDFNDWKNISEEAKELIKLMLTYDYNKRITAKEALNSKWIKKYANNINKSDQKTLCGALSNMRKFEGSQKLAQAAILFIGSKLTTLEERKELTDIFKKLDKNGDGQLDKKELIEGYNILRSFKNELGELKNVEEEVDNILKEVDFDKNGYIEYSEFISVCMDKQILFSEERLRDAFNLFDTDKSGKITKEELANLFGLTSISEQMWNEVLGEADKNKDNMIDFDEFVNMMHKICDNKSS

[6] = molecular target: Plasmodium falciparum protein kinase 6 (PK6, PF3D7_1337100) (UniProt Q8IDW1); experiment: PfPK6 kinase inhibitors, biochemical, TCAMS library (AID 1159586); conditions: recombinant PfPK6, Kinase-Glo ATP depletion luminescence
Plasmodium falciparum protein kinase 6 (PK6, PF3D7_1337100), sequence (Q8IDW1 1-305): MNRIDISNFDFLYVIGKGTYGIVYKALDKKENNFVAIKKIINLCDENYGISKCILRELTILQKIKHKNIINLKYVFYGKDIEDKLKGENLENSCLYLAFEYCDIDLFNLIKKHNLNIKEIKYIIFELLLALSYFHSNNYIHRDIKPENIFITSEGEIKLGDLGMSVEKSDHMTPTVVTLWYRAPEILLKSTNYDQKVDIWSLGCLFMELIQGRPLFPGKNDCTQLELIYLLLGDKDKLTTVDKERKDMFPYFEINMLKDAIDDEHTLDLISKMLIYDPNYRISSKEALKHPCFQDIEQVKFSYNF

[7] = molecular target: Protein kinase 7 (PK7), Plasmodium falciparum 3D7 (PF3D7_0213400) (UniProt Q7YTF7); experiment: inhibition of Plasmodium PK7 catalytic activity – biochemical, TCAMS antimalarial set, Kinase-Glo luminescence (AID 1159587); conditions: recombinant PfPK7, Kinase-Glo ATP depletion luminescence
Protein kinase 7 (PK7), Plasmodium falciparum 3D7 (PF3D7_0213400), sequence (Q7YTF7 1-343): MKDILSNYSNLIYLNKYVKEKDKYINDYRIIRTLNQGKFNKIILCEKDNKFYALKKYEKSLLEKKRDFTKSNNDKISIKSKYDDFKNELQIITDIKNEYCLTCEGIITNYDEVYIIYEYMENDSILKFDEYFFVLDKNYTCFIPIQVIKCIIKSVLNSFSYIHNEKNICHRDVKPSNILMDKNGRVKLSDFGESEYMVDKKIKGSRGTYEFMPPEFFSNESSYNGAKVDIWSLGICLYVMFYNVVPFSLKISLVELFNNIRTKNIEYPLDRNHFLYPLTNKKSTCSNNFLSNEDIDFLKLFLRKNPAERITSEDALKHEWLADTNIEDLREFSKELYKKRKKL

[8] = molecular target: Calcium-dependent protein kinase 4 (Plasmodium falciparum (isolate 3D7)) (UniProt Q8IBS5); experiment: PfCDPK4 kinase inhibitors, biochemical, TCAMS library (AID 1159588; cut-off not given, nearly all actives have IC50 up to about 0.91 µM); conditions: recombinant PfCDPK4, Kinase-Glo ATP depletion luminescence
Calcium-dependent protein kinase 4 (Plasmodium falciparum (isolate 3D7)), sequence (Q8IBS5 whole entry, looked up): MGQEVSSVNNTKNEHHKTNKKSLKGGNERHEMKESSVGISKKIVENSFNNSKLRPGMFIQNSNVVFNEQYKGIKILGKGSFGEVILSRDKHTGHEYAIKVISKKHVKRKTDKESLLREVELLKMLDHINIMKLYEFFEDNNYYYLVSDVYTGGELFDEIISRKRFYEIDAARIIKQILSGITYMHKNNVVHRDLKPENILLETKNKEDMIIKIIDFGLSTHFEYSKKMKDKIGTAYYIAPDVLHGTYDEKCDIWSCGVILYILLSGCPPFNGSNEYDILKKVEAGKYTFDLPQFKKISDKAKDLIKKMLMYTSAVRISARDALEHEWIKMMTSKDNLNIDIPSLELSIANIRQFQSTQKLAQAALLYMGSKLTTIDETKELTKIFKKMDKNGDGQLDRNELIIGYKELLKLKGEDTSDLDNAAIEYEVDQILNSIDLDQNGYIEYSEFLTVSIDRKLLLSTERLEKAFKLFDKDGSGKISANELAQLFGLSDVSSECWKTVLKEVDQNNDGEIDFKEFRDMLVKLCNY

N#CC(c1ccc(F)cc1)c1ccc2c(C(F)(F)F)cc(C(F)(F)F)nc2n1 (stereo not drawn)
inactive: inhibition [2] 9% | inhibition [3] 2% | outcome [5] | outcome [6] | outcome [7] | outcome [8]
active: growth inhibition [1] 89% | growth inhibition [4] 97%

CC(C)(C)c1nn(-c2ccccc2)c2[nH]c(=O)c(CNCc3ccccc3)cc12
inactive: inhibition [2] 5% | inhibition [3] 2% | outcome [5] | outcome [6] | outcome [7] | outcome [8]
active: growth inhibition [1] 91% | growth inhibition [4] 90%

CN1CCN(CCCNCc2cccc(-c3ccc(CNCCc4ccccc4)cc3)c2)CC1
inactive: growth inhibition [1] 20% | inhibition [2] 36% | inhibition [3] -9% | outcome [5] | outcome [6] | outcome [7] | outcome [8]
active: growth inhibition [4] 100%

O=C(N1CCN(c2ccnc3cc4c(cc23)N(Cc2ccccc2)CC4)CC1)C(F)(F)F
inactive: inhibition [2] 8% | inhibition [3] 3% | outcome [5] | outcome [6] | outcome [7] | outcome [8]
active: growth inhibition [1] 100% | growth inhibition [4] 100%

O=C(Nc1cc(C(F)(F)F)cc(C(F)(F)F)c1)N1CCC(CCN2CCC(c3c[nH]c4ccccc34)CC2)CC1
inactive: growth inhibition [1] 16% | inhibition [2] 17% | inhibition [3] 6% | outcome [5] | outcome [6] | outcome [7] | outcome [8]
active: growth inhibition [4] 91%

Cc1ccc(-c2noc(=O)n2CC(=O)Nc2ccccc2-c2ccccc2)cc1
inactive: inhibition [2] -1% | inhibition [3] 2% | outcome [5] | outcome [6] | outcome [7] | outcome [8]
active: growth inhibition [1] 86% | growth inhibition [4] 100%

O=C(N[C@@H](CC1CCCCC1)C(=O)NC1CCCc2ccccc21)c1ccc(O)c(-c2cccc([N+](=O)[O-])c2)c1 (stereo partly drawn)
inactive: inhibition [2] -12% | inhibition [3] 1% | outcome [5] | outcome [6] | outcome [7] | outcome [8]
active: growth inhibition [1] 98% | growth inhibition [4] 99%

CC(=O)c1ccc(N2CCN(C(=O)Nc3ccc(Cl)cc3)CC2)cc1
active: growth inhibition [4] 97%
inactive: growth inhibition [1] 0% | inhibition [2] 4% | inhibition [3] 0% | outcome [5] | outcome [6] | outcome [7] | outcome [8]

CCCc1cc(Cc2cnc(N)nc2N)ccc1OCCCCCC(=O)O
inactive: growth inhibition [1] -2% | inhibition [2] 3% | inhibition [3] 1% | outcome [5] | outcome [6] | outcome [7] | outcome [8]
active: growth inhibition [4] 97%

COc1ccc2nccc(N3CCC(SCCNCc4ccc5c(n4)NC(=O)CS5)C3)c2n1 (stereo not drawn)
active: growth inhibition [1] 100% | growth inhibition [4] 95%
inactive: inhibition [2] 34% | inhibition [3] 2% | outcome [5] | outcome [6] | outcome [7] | outcome [8]

Cc1cc(CNCCCCCCNCc2cccc([N+](=O)[O-])c2)ccc1O
inactive: growth inhibition [1] -1% | inhibition [2] 13% | inhibition [3] -8% | outcome [5] | outcome [6] | outcome [7] | outcome [8]
active: growth inhibition [4] 90%

CN(C(=O)c1ccc(Br)cc1)c1ccccc1[N+](=O)[O-]
active: growth inhibition [4] 96%
inactive: growth inhibition [1] 0% | inhibition [2] 3% | inhibition [3] 2% | outcome [5] | outcome [6] | outcome [7] | outcome [8]

CCOc1ccc(C(=O)N2CCOC(CCN3CCC(c4ccccc4)CC3)(c3ccc(Cl)c(Cl)c3)C2)cc1 (stereo not drawn)
inactive: inhibition [2] 14% | inhibition [3] 8% | outcome [5] | outcome [6] | outcome [7] | outcome [8]
active: growth inhibition [1] 71% | growth inhibition [4] 88%

CC(C)CN1CCN(c2nc(C#N)c3c(c2C(=S)NC2CCCCC2)CC(C)(C)OC3)CC1
active: growth inhibition [1] 99% | growth inhibition [4] 101%
inactive: inhibition [2] -4% | inhibition [3] -2% | outcome [5] | outcome [6] | outcome [7] | outcome [8]

Cc1nc2ccc3ccc(CNc4ccc5c(c4)CN([C@@H](CCC(=O)O)C(=O)O)C5=O)cc3c2c(=O)[nH]1
inactive: inhibition [2] 41% | inhibition [3] 2% | outcome [5] | outcome [6] | outcome [7] | outcome [8]
active: growth inhibition [1] 95% | growth inhibition [4] 94%

CN(C(=O)c1ccccc1)[C@@H]1c2cc(C#N)ccc2OC(C)(C)[C@H]1O
active: growth inhibition [4] 97%
inactive: growth inhibition [1] 4% | inhibition [2] 8% | inhibition [3] -3% | outcome [5] | outcome [6] | outcome [7] | outcome [8]

COc1ccc(CCc2ccc(-c3c(C)[nH]c(C)c(Cl)c3=O)cc2)cc1OC
active: growth inhibition [1] 97% | growth inhibition [4] 99%
inactive: inhibition [2] -5% | inhibition [3] -7% | outcome [5] | outcome [6] | outcome [7] | outcome [8]

Cc1cccc2[nH]c(-c3cccc(-c4cccc(CNCCc5cccn5C)c4)c3)nc12
active: growth inhibition [4] 91%
inactive: growth inhibition [1] 49% | inhibition [2] 4% | inhibition [3] 2% | outcome [5] | outcome [6] | outcome [7] | outcome [8]

O=C(Nc1ccc(CCNCc2ccccc2)cc1)Nc1ccc(OC(F)(F)F)cc1
inactive: growth inhibition [1] 22% | inhibition [2] -2% | inhibition [3] -2% | outcome [5] | outcome [6] | outcome [7] | outcome [8]
active: growth inhibition [4] 102%

COc1cccc(C(=O)NC(NC(=S)Nc2ccc(OC)cc2[N+](=O)[O-])C(Cl)(Cl)Cl)c1 (stereo not drawn)
active: growth inhibition [4] 99%
inactive: growth inhibition [1] 49% | inhibition [2] 9% | inhibition [3] -2% | outcome [5] | outcome [6] | outcome [7] | outcome [8]

CN1CCC(c2ccc(NC(=O)c3ccc(-c4cccc(C(F)(F)F)c4)o3)cc2)CC1
inactive: growth inhibition [1] 23% | inhibition [2] 23% | inhibition [3] -3% | outcome [5] | outcome [6] | outcome [7] | outcome [8]
active: growth inhibition [4] 86%

Cc1cc(F)ccc1Nc1nc(N(C)c2ccccc2)c2cccc(OCCO)c2n1
active: growth inhibition [1] 94% | growth inhibition [4] 95%
inactive: inhibition [2] 34% | inhibition [3] 0% | outcome [5] | outcome [6] | outcome [7] | outcome [8]

CCc1ccc(NC(=O)c2cccc(CN3CCCN(Cc4cccc(O)c4)CC3)c2)cc1
inactive: inhibition [3] 3% | outcome [5] | outcome [6] | outcome [7] | outcome [8]
active: growth inhibition [1] 50% | inhibition [2] 53% | growth inhibition [4] 99%

COc1ccc(C(C(=O)NC2CCN(C[C@H](O)c3ccnc4ccc(OC)cc34)CC2)N2CCN(c3ccc([N+](=O)[O-])cc3)CC2)cc1 (stereo partly drawn)
active: growth inhibition [1] 80% | growth inhibition [4] 99%
inactive: inhibition [2] 17% | inhibition [3] -3% | outcome [5] | outcome [6] | outcome [7] | outcome [8]

Nc1nc(N)c2c(CCc3ccc4ccccc4c3)cccc2n1
inactive: growth inhibition [1] 6% | inhibition [3] -2% | outcome [5] | outcome [6] | outcome [7] | outcome [8]
active: inhibition [2] 56% | growth inhibition [4] 102%

Cc1cc(C(=O)Nc2ccc(OCc3ccccc3)cc2)on1
active: growth inhibition [1] 89% | growth inhibition [4] 87%
inactive: inhibition [2] 1% | inhibition [3] 1% | outcome [5] | outcome [6] | outcome [7] | outcome [8]

Nc1cc(C=Cc2ccc([N+](=O)[O-])o2)nc2ccccc12
inactive: inhibition [3] 4% | outcome [5] | outcome [6] | outcome [7] | outcome [8]
active: growth inhibition [1] 81% | inhibition [2] 100% | growth inhibition [4] 93%

CC(C)(C)c1ccc(/C=C/C(=O)NCCCCCN2CCC(c3c[nH]c4ccccc34)CC2)cc1
active: inhibition [2] 70% | growth inhibition [4] 91%
inactive: growth inhibition [1] 12% | inhibition [3] 8% | outcome [5] | outcome [6] | outcome [7] | outcome [8]

COc1ccc(CNCc2ccc(F)cc2)cc1-c1ccc(S(=O)(=O)NCCN2CCCC2)cc1
active: growth inhibition [4] 91%
inactive: growth inhibition [1] 25% | inhibition [2] 38% | inhibition [3] 0% | outcome [5] | outcome [6] | outcome [7] | outcome [8]

NC(=NCc1ccccc1Cl)NCCc1c[nH]c2ccccc12
inactive: growth inhibition [1] 45% | inhibition [2] 16% | inhibition [3] 2% | outcome [5] | outcome [6] | outcome [7] | outcome [8]
active: growth inhibition [4] 83%

O=C(CN1CCN(C(C(=O)Nc2cc(C(F)(F)F)ccc2Cl)c2ccccc2)CC1)NC1CC1 (stereo not drawn)
active: growth inhibition [1] 93% | growth inhibition [4] 95%
inactive: inhibition [2] -6% | inhibition [3] -3% | outcome [5] | outcome [6] | outcome [7] | outcome [8]

COc1ccccc1C1CCN(CCN2CCC(NC(=O)c3ccc(-c4ccc(C#N)cc4)cc3)CC2)CC1
inactive: growth inhibition [1] 42% | inhibition [2] 31% | inhibition [3] -5% | outcome [5] | outcome [6] | outcome [7] | outcome [8]
active: growth inhibition [4] 99%

OC(CNCc1ccco1)Cn1c2ccc(Br)cc2c2cc(Br)ccc21 (stereo not drawn)
active: growth inhibition [1] 72% | growth inhibition [4] 92%
inactive: inhibition [2] 10% | inhibition [3] -3% | outcome [5] | outcome [6] | outcome [7] | outcome [8]

Cc1cccc(NC(=O)Nc2cccc(-c3ccc(-c4nc5ccc(C(F)(F)F)cc5[nH]4)cc3)c2)c1
inactive: inhibition [2] 44% | inhibition [3] -1% | outcome [5] | outcome [6] | outcome [7] | outcome [8]
active: growth inhibition [1] 94% | growth inhibition [4] 101%

CN1CCCc2ccc(NC(=O)C=Cc3ccc(-c4ccc(F)cc4F)o3)cc2C1
inactive: growth inhibition [1] 20% | inhibition [2] 8% | inhibition [3] -5% | outcome [5] | outcome [6] | outcome [7] | outcome [8]
active: growth inhibition [4] 98%

FC(F)(F)c1cc(C(F)(F)F)c2cc(CNCCCNc3nc4ccccc4[nH]3)[nH]c2c1
inactive: inhibition [3] 0% | outcome [5] | outcome [6] | outcome [7] | outcome [8]
active: growth inhibition [1] 99% | inhibition [2] 99% | growth inhibition [4] 100%

O=C(COc1ccc(C(=O)c2ccccc2)cc1)Nc1nccs1
inactive: growth inhibition [1] 18% | inhibition [2] 0% | inhibition [3] 2% | outcome [5] | outcome [6] | outcome [7] | outcome [8]
active: growth inhibition [4] 94%

COc1ccc(Cl)cc1N1CCN(CCCNC(=O)c2ccc(-c3nc4cc(Cl)c(F)cc4[nH]3)cc2)CC1
active: growth inhibition [1] 98% | growth inhibition [4] 101%
inactive: inhibition [2] 3% | inhibition [3] 6% | outcome [5] | outcome [6] | outcome [7] | outcome [8]

CC12CCC(C(=O)N(CC(O)Cn3c4ccc(Cl)cc4c4cc(Cl)ccc43)C1=O)C2(C)C (stereo not drawn)
inactive: inhibition [2] -1% | inhibition [3] -5% | outcome [5] | outcome [6] | outcome [7] | outcome [8]
active: growth inhibition [1] 99% | growth inhibition [4] 100%

COc1ccc(NC(=O)/C=C/c2ccccc2Cl)cc1OCCN1CCC(NC2CC2)CC1
active: growth inhibition [1] 66% | growth inhibition [4] 101%
inactive: inhibition [2] 23% | inhibition [3] 3% | outcome [5] | outcome [6] | outcome [7] | outcome [8]

CNC(=O)c1cncc(/C=C/c2ccccc2S(N)(=O)=O)c1
active: growth inhibition [1] 77% | growth inhibition [4] 100%
inactive: inhibition [2] 17% | inhibition [3] -1% | outcome [5] | outcome [6] | outcome [7] | outcome [8]
